From PubChem BioAssay (Tox21)
Results filed as inconclusive are left out. The source made the active and inactive calls. Unless noted, the call rests on the fitted dose curve; in most records, active means well fitted curve in the direction sought with a large enough effect in the repeat runs; inconclusive means weak or mixed curves; inactive means no such curve, though single readings can be large; an effect the other way counts as inactive or inconclusive.

Assays:
[1] = qHTS assay to identify small molecule antagonists of the estrogen related receptor (ERR) signaling pathway from Tox21 library - cell viability counter screen (AID 1224834); further: nearly all actives have a fitted effect of over 30% in size
Summary of the method: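 Fluorescence from CellTiter-Fluor gives the viability read-out, taken 30 min after reagent addition. Before that, ERR cells seeded 6 h earlier were incubated with compounds for 17.5 h at 37 C.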

[2] = molecular target: Luciferin 4-monooxygenase (Photinus pyralis) (UniProt P08659); assay: qHTS assay to identify small molecule inhibitors of firefly luciferase (AID 1224835); further: nearly all actives have a fitted effect of over 25% in size
Luciferin 4-monooxygenase (Photinus pyralis), sequence (P08659 whole entry, looked up): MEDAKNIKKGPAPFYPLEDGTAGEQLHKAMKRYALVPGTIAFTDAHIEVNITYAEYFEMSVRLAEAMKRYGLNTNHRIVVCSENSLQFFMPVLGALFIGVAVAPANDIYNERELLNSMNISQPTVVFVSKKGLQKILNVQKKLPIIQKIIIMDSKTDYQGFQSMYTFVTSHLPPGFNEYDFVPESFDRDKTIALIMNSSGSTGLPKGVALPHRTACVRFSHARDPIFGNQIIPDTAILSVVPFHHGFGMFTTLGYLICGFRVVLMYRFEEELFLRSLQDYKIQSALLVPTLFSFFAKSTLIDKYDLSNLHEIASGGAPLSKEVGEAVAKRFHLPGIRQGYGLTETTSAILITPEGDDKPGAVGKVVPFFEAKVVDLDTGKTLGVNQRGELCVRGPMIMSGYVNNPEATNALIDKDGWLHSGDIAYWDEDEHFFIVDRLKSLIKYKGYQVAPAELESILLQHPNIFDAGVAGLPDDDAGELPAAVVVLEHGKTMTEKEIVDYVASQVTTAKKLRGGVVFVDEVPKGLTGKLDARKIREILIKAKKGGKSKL
Summary of the method: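 Quantitative HTS format; KM concentrations of both substrates. Purified P. pyralis FLuc activity quantified from luminescence images.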

[3] = qHTS assay to identify small molecule agonists of the constitutive androstane receptor (CAR) signaling pathway - cell viability counter screen (AID 1224836); further: nearly all actives have a fitted effect of over 45% in size
Summary of the method: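 Cell viability multiplexed with the CAR agonist screen: CellTiter-Fluor fluorescence after 23 hr at 37 C. HepG2-CYP2B6-hCAR cells got compounds at 15 concentrations with PK11195 at 0.75 uM final.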

[4] = qHTS assay to identify small molecule antagonists of the constitutive androstane receptor (CAR) signaling pathway - cell viability counter screen (AID 1224837); further: nearly all actives have a fitted effect of over 45% in size
Summary of the method: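 HepG2-CYP2B6-hCAR cells, 2500/well, 4 hr pre-incubation; compound titration, 15 conc.; CITCO 50 nM final; 23 hr, 37 C/5% CO2; CellTiter-Fluor, fluorescence intensity.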

[5] = molecular target: Nuclear receptor subfamily 1 group I member 3 (Homo sapiens) (UniProt Q14994); assay: qHTS assay to identify small molecule antagonists of the constitutive androstane receptor (CAR) signaling pathway (AID 1224838);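 further: HepG2 cells stably expressing hCAR with CYP2B6 luciferase reporter stimulated by CITCO; nearly all actives have a fitted effect of over 40% in size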
Nuclear receptor subfamily 1 group I member 3 (Homo sapiens), sequence (Q14994 whole entry, looked up): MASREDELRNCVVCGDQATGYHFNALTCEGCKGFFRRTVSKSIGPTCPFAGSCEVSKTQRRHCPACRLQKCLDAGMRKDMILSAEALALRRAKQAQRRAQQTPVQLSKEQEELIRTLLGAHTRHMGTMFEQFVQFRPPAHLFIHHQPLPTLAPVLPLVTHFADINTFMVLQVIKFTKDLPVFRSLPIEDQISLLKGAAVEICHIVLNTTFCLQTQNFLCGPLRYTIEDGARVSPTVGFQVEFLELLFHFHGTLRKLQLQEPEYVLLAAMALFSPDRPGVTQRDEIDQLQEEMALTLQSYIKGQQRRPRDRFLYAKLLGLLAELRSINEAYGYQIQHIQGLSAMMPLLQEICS
Summary of the method: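 HepG2-CYP2B6-hCAR cells; 4 h pre-incubation; cpd (15 conc) + CITCO 50 nM final; 24 h, 37 C/5% CO2; ONE-Glo, luminescence.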

[6] = molecular target: Nuclear receptor subfamily 1 group I member 3 (Homo sapiens) (UniProt Q14994); assay: qHTS assay to identify small molecule agonists of the constitutive androstane receptor (CAR) signaling pathway (AID 1224839);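 further: HepG2 cells stably carrying human CAR and a CYP2B6 luciferase reporter; nearly all actives have a fitted effect of over 15% in size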
Summary of the method: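 Luminescent ONE-Glo read-out after 24 hr, 37 C exposure of double-stable HepG2-CYP2B6-hCAR reporter cells to a 15-point compound series, in the presence of 0.75 uM PK11195 (final).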

[7] = qHTS assay to identify small molecule antagonists of the estrogen related receptor signaling pathway with the pleiotropic PPARgamma coactivator (PGC) from Tox21 10K library - cell viability counter screen (AID 1224840; active means well fitted cell-killing curve with a large enough effect in the repeat runs, not every such curve was filed as active; further: nearly all actives have a fitted effect of over 40% in size)
Summary of the method: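 PGC/ERR cells, 2,000/well; 6 h pre-incubation 37 C/5% CO2; cpd in DMSO via pin tool; 17.5 h 37 C; CellTiter-Fluor, 30 min; fluorescence.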

[8] = molecular target: Thyrotropin receptor (Homo sapiens) (UniProt P16473); assay: qHTS assay to identify small molecule agonists of the thyroid stimulating hormone receptor (TSHR) signaling pathway (AID 1224843; calls by dose curve; further: nearly all actives have a fitted effect of over 45% in size)
Thyrotropin receptor (Homo sapiens), sequence (P16473 whole entry, looked up): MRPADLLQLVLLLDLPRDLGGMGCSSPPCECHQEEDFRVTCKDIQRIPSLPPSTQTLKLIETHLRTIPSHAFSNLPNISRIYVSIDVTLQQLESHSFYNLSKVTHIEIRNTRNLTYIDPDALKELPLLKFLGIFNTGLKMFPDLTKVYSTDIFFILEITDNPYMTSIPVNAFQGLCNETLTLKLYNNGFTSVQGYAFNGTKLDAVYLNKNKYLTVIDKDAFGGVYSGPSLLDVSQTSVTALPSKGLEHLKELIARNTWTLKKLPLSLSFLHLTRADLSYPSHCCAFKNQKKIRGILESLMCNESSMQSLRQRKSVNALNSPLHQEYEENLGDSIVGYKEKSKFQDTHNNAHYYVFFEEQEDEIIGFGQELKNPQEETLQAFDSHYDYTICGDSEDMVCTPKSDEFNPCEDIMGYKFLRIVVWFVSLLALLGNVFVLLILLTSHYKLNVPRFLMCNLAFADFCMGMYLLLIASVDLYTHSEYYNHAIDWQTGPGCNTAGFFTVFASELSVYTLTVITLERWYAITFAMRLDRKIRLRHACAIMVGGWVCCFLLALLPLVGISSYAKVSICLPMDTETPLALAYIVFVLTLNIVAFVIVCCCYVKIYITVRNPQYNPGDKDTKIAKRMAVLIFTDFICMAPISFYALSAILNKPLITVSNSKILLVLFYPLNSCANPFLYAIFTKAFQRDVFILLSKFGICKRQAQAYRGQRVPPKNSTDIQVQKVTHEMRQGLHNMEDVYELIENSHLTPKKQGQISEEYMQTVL
Summary of the method: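 Cell line HEK293 with TSHR; density 800/well. Exposure 30 min RT. Readout HTRF cAMP (cAMP-d2/anti-cAMP-cryptate), 1 h RT before reading.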

[9] = qHTS assay to identify small molecule agonists of the hypoxia (HIF-1) signaling pathway - cell viability counter screen (AID 1224844; calls by dose curve; further: nearly all actives have a fitted effect of over 50% in size)
Summary of the method: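 ME-180 HRE-bla cells, 2,000/well, 0.5% dialyzed FBS; 5 hr settle, 17 hr compound at 37C/5% CO2; CCF4-AM reporter read first, then CellTiter-Glo luminescence after 30 min RT.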

[10] = qHTS assay to identify small molecule agonists of H2AX (AID 1224845; active means well fitted activation curve with a large enough effect in the signal ratio in the repeat runs, not every such curve was filed as active; the % refers to the signal ratio)
Summary of the method: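 Wild-type CHO-K1 cells plated overnight, then exposed 3 hr at 37C to compounds at 15 concentrations (0.76% DMSO). Lysed, then HTRF anti-pH2AX(S139)-cryptate/anti-H2AX-d2 detection after 24 hr at room temperature; emissions 665 and 620 nm.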

[11] = qHTS assay to identify small molecule agonists of the hypoxia (HIF-1) signaling pathway (AID 1224846; active means well fitted activation curve with a large enough effect in the signal ratio in the repeat runs, not every such curve was filed as active; the % refers to the signal ratio)
Summary of the method: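 Cell line: CellSensor HRE-bla ME-180; 2,000 cells/well; 0.5% dialyzed FBS; 5 h preincubation; DMSO compound pin transfer; 17 h, 37C, 5% CO2; CCF4-AM added; bla FRET signal scored for activation.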

[12] = qHTS assay to identify small molecule agonists of H2AX - cell viability counter screen (AID 1224847; calls by dose curve; further: top concentration of the series differs between compounds; nearly all actives have a fitted effect of over 30% in size)
Summary of the method: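 Counter-screen for viability: CellTiter-Glo ATP luminescence read after 3 h compound treatment (15-point titration, 0.76% DMSO final) of CHO-K1 cells at 37C, with 30 min room-temperature reagent incubation.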

[13] = qHTS RealTime-Glo MT Cell Viability Assay in HepG2 cells - 24 hour (AID 1224867); further: nearly all actives have a fitted effect of over 50% in size
Summary of the method: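 Tox21 10K library screened in qHTS format on HepG2 cells carrying RealTime-Glo reagents. Compounds were added after a 5 h preincubation, and the luminescent signal from continuous culture was measured repeatedly during 40 h treatment.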

[14] = qHTS RealTime-Glo MT Cell Viability Assay in HEK293 cells - 32 hour (AID 1224868); further: top concentration of the series differs between compounds; nearly all actives have a fitted effect of over 50% in size
Summary of the method: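 Luminescence generated by NanoLuc from substrate produced by living HEK293 cells served as the viability signal. Each value reflects the reading at its stated time point during continuous 40 h compound exposure at 37 C.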

[15] = A CellTox Green Cytotoxicity Assay to monitor cytotoxicity in HEK293 cells - 0 hour (AID 1224869); further: nearly all actives have a fitted effect of over 50% in size
Summary of the method: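 Nonlytic real-time cytotoxicity: HEK293 + CellTox Green reagent plated, 5 h preincubation, pintool compound addition (23 nL in DMSO), 37 C for 40 h, fluorescence measured at successive time points.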

[16] = qHTS RealTime-Glo MT Cell Viability Assay in HepG2 cells - 40 hour (AID 1224870); further: nearly all actives have a fitted effect of over 50% in size
Summary of the method: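 HepG2 cells mixed with RealTime-Glo MT reagents (NanoLuc plus cell-permeant prosubstrate) were seeded at 600 cells/well, incubated 5 h at 37 C/5% CO2, then pinned with compounds in DMSO; nonlytic luminescence tracked viability during 40 h treatment.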

[17] = qHTS assay to identify small molecule antagonists of the estrogen related receptor signaling pathway with the pleiotropic PPARgamma coactivator (PGC) from Tox21 10K library (AID 1224841; call rule not given here)
Summary of the method: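 PGC/ERR cell line, 2,000 cells/well; 6 h pre-incubation 37 C/5% CO2; compounds (DMSO) pinned in; 18 h, 37 C; One-Glo, 30 min RT; luminescence.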

[18] = qHTS assay to identify small molecule agonists of the estrogen related receptor signaling pathway with the pleiotropic PPARgamma coactivator (PGC) from Tox21 10K library (AID 1224842); further: nearly all actives have a fitted effect of over 15% in size
Summary of the method: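 PGC/ERR reporter cells (NTP line) were seeded 2,000 per well, rested 6 h at 37 C/5% CO2, then pin-dosed with compounds in DMSO for 18 h at 37 C; luciferase read by One-Glo luminescence after 30 min at room temperature.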

[19] = qHTS assay to identify small molecule antagonists of the estrogen related receptor (ERR) signaling pathway from Tox21 library (AID 1224848); further: nearly all actives have a fitted effect of over 50% in size
Summary of the method: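 Screening used an ERR reporter line supplied by NTP, exposed for 18 h at 37 C to library compounds delivered in DMSO. Signal was luciferase luminescence developed with ONE-Glo at room temperature for 30 min.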

[20] = qHTS assay to identify small molecule agonists of the estrogen related receptor (ERR) signaling pathway from Tox21 library (AID 1224849; calls by dose curve; further: nearly all actives have a fitted effect of over 15% in size); details: ERR reporter cell line, ONE-Glo luciferase, 18 h; at 92.4 µM (top of the series)
Summary of the method: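 ERR cells, 6 h pre-incubation 37 C/5% CO2; cpd in DMSO pinned; 18 h 37 C; ONE-Glo added, 30 min RT; luminescence read. Agonist mode, qHTS.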
On the % scale 0 is the no-effect control and ±100 the full control effect.

CCCCC(CC)COC(=O)CCCCC(=O)OCc1ccccc1 (stereo not drawn)
inactive: Potency [1] | Potency [2] | Potency [3] | Potency [4] | Potency [5] | Potency [6] | Potency [7] | Potency [8] | Potency [9] | Potency [10] | Potency [11] | Potency [12] | Potency [13] | Potency [14] | Potency [15]

OC1CCCc2ccccc21 (stereo not drawn)
inactive: Potency [1] | Potency [2] | Potency [3] | Potency [4] | Potency [5] | Potency [6] | Potency [7] | Potency [8] | Potency [9] | Potency [10] | Potency [11] | Potency [12] | Potency [13] | Potency [14] | Potency [16]

OC/C=C/CO
inactive: Potency [1] | Potency [2] | Potency [3] | Potency [4] | Potency [5] | Potency [6] | Potency [7] | Potency [8] | Potency [9] | Potency [10] | Potency [11] | Potency [12] | Potency [13] | Potency [14] | Potency [16]

O=C(O)c1cccc(C(F)(F)F)c1
inactive: Potency [1] | Potency [2] | Potency [3] | Potency [4] | Potency [5] | Potency [6] | Potency [7] | Potency [17] | Potency [18] | Potency [8] | Potency [9] | Potency [10] | Potency [11] | Potency [19] | activity change, positive = activation [20] -2.71% | Potency [13] | Potency [14] | Potency [16]

CC1(C)CC(O)CC(C)(C)N1
inactive: Potency [1] | Potency [2] | Potency [3] | Potency [4] | Potency [5] | Potency [6] | Potency [7] | Potency [8] | Potency [9] | Potency [10] | Potency [11] | Potency [12] | Potency [13] | Potency [14] | Potency [15] | Potency [16]

OC[C@@H](O)[C@@H](O)CO
inactive: Potency [1] | Potency [2] | Potency [3] | Potency [4] | Potency [5] | Potency [6] | Potency [7] | Potency [17] | Potency [18] | Potency [8] | Potency [10] | Potency [11] | Potency [12] | Potency [19] | activity change, positive = activation [20] 4.53% | Potency [13] | Potency [14] | Potency [15]

CC1(C)CCC[C@]2(C)[C@H]3CCO[C@]3(C)CC[C@@H]12
inactive: Potency [1] | Potency [2] | Potency [3] | Potency [4] | Potency [5] | Potency [6] | Potency [7] | Potency [17] | Potency [18] | Potency [8] | Potency [10] | Potency [12] | Potency [19] | activity change, positive = activation [20] 5.7% | Potency [13] | Potency [14]
